{"source": "PubChem BioAssay (NCATS)", "key": {"[1]": {"system": "Zika virus NS2B-NS3 protease", "assay": "Primary screen GU AMC qHTS for Zika virus inhibitors (AID 1347154); further: nearly all actives have a fitted effect of over 70% in size; further: potency means the concentration at half of the fitted maximal effect", "procedure,_shortened": "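Unlinked Zika NS2B hydrophilic domain–NS3 protease complex at 25 nM in 10 mM Tris-HCl pH 8.0, 0.01% Tween 20, with an AMC peptide substrate. Fluorescence change (340/450 nm) over 15 min at room temperature, normalized to controls, fitted to 4-parameter Hill.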"}, "[2]": {"system": "Zika virus NS2B-NS3 protease (linked construct)", "assay": "Primary screen NINDS Rhodamine qHTS for Zika virus inhibitors (AID 1347160); further: nearly all actives have a fitted effect of over 55% in size; further: potency means the concentration at half of the fitted maximal effect", "procedure,_shortened": "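Each compound, titrated, sat 15 min with 25 nM linked protease before 1.5 microM Rhodamine110 substrate went in. Fluorescence gain over the next 15 min, in pH 8.0 Tris with Tween 20, gave Hill-fitted curves.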"}, "[3]": {"system": "Zika virus NS2B-NS3 protease (unlinked complex)", "assay": "Primary screen GU Rhodamine qHTS for Zika virus inhibitors: Unlinked NS2B-NS3 protease assay (AID 1347159); further: nearly all actives have a fitted effect of over 60% in size; further: potency means the concentration at half of the fitted maximal effect", "procedure,_shortened": "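In dose–response format, inhibition of unlinked protease (25 nM) was measured with 1.5 microM bis-peptide Rhodamine110 substrate. Aprotinin served as the intraplate control.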"}, "[4]": {"assay": "Confirmatory screen NINDS Rhodamine qHTS for Zika virus inhibitors (AID 1347161); further: series mostly up to about 110 µM; nearly all actives have a fitted effect of over 60% in size", "procedure,_shortened": "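Enzyme (25 nM, linked NS2B-NS3) was preincubated 15 min with compound in 10 mM Tris-HCl pH 8.0, 0.01% Tween 20. Rhodamine110 substrate (1.5 microM) was then added and fluorescence read at start and after 15 min.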"}, "[5]": {"molecular_target": "Lysine-specific demethylase 5B (Homo sapiens) (UniProt Q9UGL1)", "sequence (Q9UGL1 whole entry, looked up)": "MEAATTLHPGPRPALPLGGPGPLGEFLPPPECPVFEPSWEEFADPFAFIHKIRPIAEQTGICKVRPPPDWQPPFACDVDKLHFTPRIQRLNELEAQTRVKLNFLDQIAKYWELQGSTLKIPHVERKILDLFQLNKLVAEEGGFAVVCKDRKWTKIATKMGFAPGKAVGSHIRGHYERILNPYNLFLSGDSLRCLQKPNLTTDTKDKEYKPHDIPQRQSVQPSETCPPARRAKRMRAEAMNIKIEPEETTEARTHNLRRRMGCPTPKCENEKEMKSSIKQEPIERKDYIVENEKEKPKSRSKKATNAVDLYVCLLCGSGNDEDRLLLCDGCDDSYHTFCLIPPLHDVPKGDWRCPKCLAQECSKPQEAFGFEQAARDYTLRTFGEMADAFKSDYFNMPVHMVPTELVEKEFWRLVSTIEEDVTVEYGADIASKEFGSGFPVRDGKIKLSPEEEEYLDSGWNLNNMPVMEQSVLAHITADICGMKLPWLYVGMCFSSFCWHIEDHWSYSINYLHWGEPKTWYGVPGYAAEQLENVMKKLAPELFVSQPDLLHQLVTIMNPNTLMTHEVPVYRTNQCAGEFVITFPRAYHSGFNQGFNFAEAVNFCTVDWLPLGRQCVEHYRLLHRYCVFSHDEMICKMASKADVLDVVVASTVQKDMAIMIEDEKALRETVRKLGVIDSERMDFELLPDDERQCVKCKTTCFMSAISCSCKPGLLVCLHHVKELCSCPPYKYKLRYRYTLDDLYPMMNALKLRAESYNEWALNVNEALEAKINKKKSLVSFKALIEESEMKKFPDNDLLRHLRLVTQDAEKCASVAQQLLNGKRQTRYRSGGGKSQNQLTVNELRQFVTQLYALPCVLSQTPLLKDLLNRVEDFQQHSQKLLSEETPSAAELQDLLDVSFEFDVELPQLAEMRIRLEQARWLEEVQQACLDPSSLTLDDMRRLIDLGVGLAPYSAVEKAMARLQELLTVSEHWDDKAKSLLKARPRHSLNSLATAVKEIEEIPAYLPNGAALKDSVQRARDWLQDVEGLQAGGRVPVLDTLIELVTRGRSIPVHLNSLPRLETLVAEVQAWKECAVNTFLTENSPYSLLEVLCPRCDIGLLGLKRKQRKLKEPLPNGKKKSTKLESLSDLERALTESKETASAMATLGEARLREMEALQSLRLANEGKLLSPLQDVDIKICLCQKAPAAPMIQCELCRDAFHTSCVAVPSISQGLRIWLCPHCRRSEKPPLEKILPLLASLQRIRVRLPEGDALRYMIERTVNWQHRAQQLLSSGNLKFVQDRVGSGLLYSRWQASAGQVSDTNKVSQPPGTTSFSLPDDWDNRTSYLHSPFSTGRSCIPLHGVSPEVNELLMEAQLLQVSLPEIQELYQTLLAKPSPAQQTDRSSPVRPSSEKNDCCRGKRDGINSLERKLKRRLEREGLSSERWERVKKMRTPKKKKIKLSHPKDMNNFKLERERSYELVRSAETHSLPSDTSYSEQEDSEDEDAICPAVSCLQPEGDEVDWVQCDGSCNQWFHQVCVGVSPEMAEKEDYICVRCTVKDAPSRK", "assay": "Optimization screen for KDM5B Histone Demethylases FDH coupled qHTS against the LOPAC library (AID 1347166)", "procedure,_shortened": "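KDM5BDeltaAP (200nM final) in 50mM HEPES pH 7.5, 0.01% Tween-20 was preincubated with compound for 10 min at room temperature. A substrate mix of 12.5uM H3K4Me3, 25uM a-ketoglutarate, ascorbate, Fe2+, NAD+ and formaldehyde dehydrogenase was then added. NADH fluorescence (340/450 nm) was read initially and after 30 min.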"}}, "note": "Results filed as inconclusive are left out. Where a call stands in place of a potency, no number is given. Calls of active or inactive are those of the source. The call rests on the fitted dose curve; in most records, active means well fitted curve in the direction sought with a large enough effect; inconclusive means small, poorly fitted or top-dose-only effect, or another doubt; inactive means no such curve, though single readings can be large; an effect the other way counts as inactive or inconclusive."}
{"smiles": "CC(O)(C#Cc1ccc2c(c1)N(c1nc(N)ncc1Cl)CC2)c1nccs1", "note": "(stereo not given)", "values": [{"measurement": "Potency", "setting": "[1]", "value": "inactive"}, {"measurement": "Potency", "setting": "[2]", "value": "inactive"}]}
{"smiles": "Cc1cncc2cccc(S(=O)(=O)N3CCCN(C(=O)CN)C[C@@H]3C)c12", "values": [{"measurement": "Potency", "setting": "[1]", "value": "inactive"}, {"measurement": "Potency", "setting": "[3]", "value": "inactive"}, {"measurement": "Potency", "setting": "[2]", "value": "inactive"}]}
{"smiles": "CCCCOc1ccc(C(=O)Nc2ccc(F)cc2F)cc1", "values": [{"measurement": "Potency", "setting": "[3]", "value": "inactive"}, {"measurement": "Potency", "setting": "[2]", "value": "inactive"}]}
{"smiles": "C[C@H]1[C@@H](OC(=O)CCC(=O)O)O[C@@H]2O[C@@]3(C)CC[C@@H]4[C@H](C)CC[C@@H]1[C@@]24OO3", "values": [{"measurement": "Potency", "setting": "[1]", "value": "inactive"}, {"measurement": "Potency", "setting": "[3]", "value": "inactive"}, {"measurement": "Potency", "setting": "[2]", "value": "inactive"}]}
{"smiles": "Nc1ccc(C(=O)Nc2cccc(-c3nc(N4CCOCC4)c4oc5ncccc5c4n3)c2)cn1", "values": [{"measurement": "Potency", "setting": "[1]", "value": "inactive"}, {"measurement": "Potency", "setting": "[2]", "value": "inactive"}]}
{"smiles": "Nc1ccn(C2CO[C@H](CO)O2)c(=O)n1", "note": "(stereo not given in full)", "values": [{"measurement": "Potency", "setting": "[1]", "value": "inactive"}, {"measurement": "Potency", "setting": "[3]", "value": "inactive"}, {"measurement": "Potency", "setting": "[2]", "value": "inactive"}]}
{"smiles": "O=C(Nc1ccc(Oc2ccnc3[nH]ccc23)c(F)c1)c1cccn(-c2ccc(F)cc2)c1=O", "values": [{"measurement": "Potency", "setting": "[1]", "value": "inactive"}, {"measurement": "Potency", "setting": "[3]", "value": "inactive"}, {"measurement": "Potency", "setting": "[2]", "value": "inactive"}]}
{"smiles": "N#Cc1c(C2CCNCC2)cc(-c2c(O)cccc2OCC2CC2)nc1N", "values": [{"measurement": "Potency", "setting": "[3]", "value": "inactive"}, {"measurement": "Potency", "setting": "[2]", "value": "inactive"}]}
{"smiles": "CCOc1cc2c(c(F)c1OCC)C(=N)N(CC(=O)c1cc(N3CCOCC3)c(OC)c(C(C)(C)C)c1)C2", "values": [{"measurement": "Potency", "setting": "[3]", "value": "inactive"}, {"measurement": "Potency", "setting": "[2]", "value": "inactive"}]}
{"smiles": "Cn1cnc2c(F)c(Nc3ccc(Br)cc3F)c(C(=O)NOCCO)cc21", "values": [{"measurement": "Potency", "setting": "[1]", "value": "inactive"}, {"measurement": "Potency", "setting": "[3]", "value": "inactive"}, {"measurement": "Potency", "setting": "[2]", "value": "inactive"}]}
{"smiles": "Oc1cc(-c2nc(-c3ccccc3)[nH]c2-c2ccncc2)ccc1Cl", "values": [{"measurement": "Potency", "setting": "[2]", "value": "inactive"}]}
{"smiles": "CCC[C@H]1C[C@H](C(=O)N[C@@H]([C@@H]2O[C@@H](SC)[C@@H](O)[C@@H](O)[C@@H]2O)[C@H](C)Cl)N(C)C1", "values": [{"measurement": "Potency", "setting": "[1]", "value": "inactive"}, {"measurement": "Potency", "setting": "[3]", "value": "inactive"}, {"measurement": "Potency", "setting": "[2]", "value": "inactive"}]}
{"smiles": "CN[C@@H]1C[C@H]2O[C@@](C)([C@H]1OC)n1c3ccccc3c3c4c(c5c6ccccc6n2c5c31)C(=O)N[C@H]4O", "values": [{"measurement": "Potency", "setting": "[1]", "value": "21.5 µM (active)"}, {"measurement": "Potency", "setting": "[4]", "value": "inactive"}]}
{"smiles": "COc1cc(CCc2cc(NC(=O)c3ccc(N4C[C@@H](C)N[C@@H](C)C4)cc3)n[nH]2)cc(OC)c1", "values": [{"measurement": "Potency", "setting": "[1]", "value": "inactive"}, {"measurement": "Potency", "setting": "[3]", "value": "inactive"}, {"measurement": "Potency", "setting": "[2]", "value": "inactive"}]}
{"smiles": "COc1ccc2cc([S+]([O-])Cc3ncc(C)c(OC)c3C)nc2c1", "values": [{"measurement": "outcome", "setting": "[5]", "value": "inactive"}]}
{"smiles": "O=C(Nc1cc2cc[nH]c2cn1)c1ccccc1", "values": [{"measurement": "Potency", "setting": "[1]", "value": "inactive"}, {"measurement": "Potency", "setting": "[3]", "value": "inactive"}, {"measurement": "Potency", "setting": "[2]", "value": "inactive"}]}
{"smiles": "Cn1cc(-c2ccc3ncc(Cc4ccc5ncccc5c4)n3n2)cn1", "values": [{"measurement": "Potency", "setting": "[1]", "value": "inactive"}, {"measurement": "Potency", "setting": "[3]", "value": "inactive"}, {"measurement": "Potency", "setting": "[2]", "value": "inactive"}]}
{"smiles": "O=c1[nH]c(=O)n([C@H]2C[C@@H](O)[C@@H](CO)O2)cc1C=CBr", "values": [{"measurement": "Potency", "setting": "[1]", "value": "inactive"}, {"measurement": "outcome", "setting": "[5]", "value": "inactive"}]}
{"smiles": "CN[C@H](CC(C)C)C(=O)N[C@H]1C(=O)N[C@@H](CC(N)=O)C(=O)N[C@@H]2C(=O)N[C@H]3C(=O)N[C@H](C(=O)N[C@H](C(=O)O)c4cc(O)cc(O)c4-c4cc3ccc4O)[C@H](O)c3ccc(c(Cl)c3)Oc3cc2cc(c3O[C@@H]2O[C@H](CO)[C@@H](O)[C@H](O)[C@@H]2O[C@H]2C[C@](C)(N)[C@H](O)[C@H](C)O2)Oc2ccc(cc2Cl)[C@H]1O", "values": [{"measurement": "outcome", "setting": "[5]", "value": "inactive"}]}
{"smiles": "CC(C)(N)c1ccc(-c2nc3ccccc3nc2-c2ccccc2)cc1", "values": [{"measurement": "Potency", "setting": "[3]", "value": "inactive"}, {"measurement": "Potency", "setting": "[2]", "value": "inactive"}]}
{"smiles": "CN1CCc2c(c3ccccc3n2Cc2ccc(C(=O)NO)cc2)C1", "values": [{"measurement": "Potency", "setting": "[3]", "value": "inactive"}, {"measurement": "Potency", "setting": "[2]", "value": "inactive"}]}
{"smiles": "Cc1coc2c1C(=O)C(=O)c1c-2ccc2c(C)cccc12", "values": [{"measurement": "Potency", "setting": "[3]", "value": "35.5 µM (active)"}, {"measurement": "Potency", "setting": "[2]", "value": "25.1 µM (active)"}]}
{"smiles": "CCc1ccc(C(=O)Nc2cc(CN3CCN(C)CC3)cc(C(F)(F)F)c2)cc1C#Cc1cnc2ccnn2c1", "values": [{"measurement": "Potency", "setting": "[3]", "value": "inactive"}, {"measurement": "Potency", "setting": "[2]", "value": "inactive"}]}
{"smiles": "OCCNC1CCCc2c1[nH]c1ccc(-c3ccccc3)cc21", "note": "(stereo not given)", "values": [{"measurement": "Potency", "setting": "[1]", "value": "inactive"}, {"measurement": "Potency", "setting": "[3]", "value": "inactive"}, {"measurement": "Potency", "setting": "[2]", "value": "inactive"}]}
{"smiles": "Cc1cnc(Nc2ccc(CN3CCOCC3)cc2)nc1Nc1cccc(S(=O)(=O)NC(C)(C)C)c1", "values": [{"measurement": "Potency", "setting": "[1]", "value": "inactive"}, {"measurement": "Potency", "setting": "[3]", "value": "inactive"}, {"measurement": "Potency", "setting": "[2]", "value": "inactive"}]}
{"smiles": "c1ccc2c(Oc3nc(Nc4ccc(N5CCOCC5)cc4)c4ncn(C5CCCCC5)c4n3)cccc2c1", "values": [{"measurement": "Potency", "setting": "[3]", "value": "inactive"}, {"measurement": "Potency", "setting": "[2]", "value": "inactive"}]}
{"smiles": "O=C(O)c1ccc(Nc2ncc3c(n2)-c2ccc(Cl)cc2C(c2c(F)cccc2F)=NC3)cc1", "values": [{"measurement": "Potency", "setting": "[3]", "value": "8.91 µM (active)"}]}
{"smiles": "C=C(C)[C@@H]1CC[C@]2(C(=O)O)CC[C@]3(C)[C@H](CC[C@@H]4[C@@]5(C)CC[C@H](O)C(C)(C)[C@@H]5CC[C@]43C)[C@@H]12", "values": [{"measurement": "Potency", "setting": "[1]", "value": "inactive"}, {"measurement": "Potency", "setting": "[2]", "value": "6.21 µM (active)"}]}
{"smiles": "FC(F)c1nc2ccccc2n1-c1nc(N2CCOCC2)nc(N2CCOCC2)n1", "values": [{"measurement": "Potency", "setting": "[1]", "value": "inactive"}, {"measurement": "Potency", "setting": "[3]", "value": "inactive"}, {"measurement": "Potency", "setting": "[2]", "value": "inactive"}]}
{"smiles": "CC(C)n1cnc2c(NCCc3ccc(O)cc3)nc(-c3csc4ccccc34)nc21", "values": [{"measurement": "Potency", "setting": "[1]", "value": "inactive"}, {"measurement": "Potency", "setting": "[2]", "value": "inactive"}]}
{"smiles": "c1cc(N[C@@H]2CCNC2)nc(-c2cnc3ccc(-c4cn[nH]c4)cn23)c1", "values": [{"measurement": "Potency", "setting": "[1]", "value": "19.2 µM (active)"}, {"measurement": "Potency", "setting": "[2]", "value": "inactive"}, {"measurement": "Potency", "setting": "[4]", "value": "inactive"}]}
{"smiles": "CCc1nc(-c2cccc(C)c2)c(-c2ccnc(NC(=O)c3ccccc3)c2)s1", "values": [{"measurement": "Potency", "setting": "[3]", "value": "inactive"}, {"measurement": "Potency", "setting": "[2]", "value": "inactive"}]}
{"smiles": "Oc1ccc([C@@H]2Oc3ccc(O)cc3[C@@H]3CCC[C@@H]32)cc1", "values": [{"measurement": "Potency", "setting": "[1]", "value": "inactive"}, {"measurement": "Potency", "setting": "[2]", "value": "inactive"}]}
